# hcDAF-12 act: activates DAF-12 receptor from parasite H. contortus. HEK293 hcDAF-12 lit1-tk-luc reporter, luminescence; 0% DMSO, 100% Δ7-dafachronic acid. activation, % at 6.8 µM. actives 1.4% (n = 370,000). AID 652067;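 active means activation above the mean of all tested compounds plus 3 SD, cut at about 5.5% in these data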;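 further: 100% = response to 3 µM Δ7-dafachronic acid high control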
# hgDAF12 agonist: hgDAF-12 agonism, primary luciferase screen. activation, % at 6.8 µM. HEK293 GAL4-hgDAF12 UAS-luciferase reporter, agonist luminescence; normalized to butyrate control. actives 1.8% (n = 370,000). AID 687014;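 active means activation above a cutoff set at the mean of all screened compounds plus 3 SD, cut at about 10% in these data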;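 further: 0% = DMSO wells and 100% = sodium butyrate wells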
# DAX1 inh-1: inhibitors of DAX1 repression of SF-1 activated StAR promoter; HEK293T StAR-luciferase reporter, SF-1/DAX-1 repression relief; inhibition, % at 6.8 µM; actives 1.1% (n = 370,000); AID 652010;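 active means inhibition above the mean over all tested compounds plus 3 SD, cut at about 3.6% in these data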;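 further: 0% = DAX-1 cells with DMSO and 100% = cells lacking DAX-1 with DMSO; higher inhibition means more luminescence from relief of DAX-1 repression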
# Rev-erbA mod: Rev-erb alpha (human) modulation; Rev-erbα–FITC-DNA binding, fluorescence polarization, 90 min; P20393; actives 0.79% (n = 370,000); activity, % at 10 µM;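 active means activity above about 14%, limit read from the data; passing the limit was not always enough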;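 further: 0% = DMSO wells with 35 nM protein and 100% = DMSO wells with 750 nM protein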
# Target sequence (P20393 whole entry, looked up): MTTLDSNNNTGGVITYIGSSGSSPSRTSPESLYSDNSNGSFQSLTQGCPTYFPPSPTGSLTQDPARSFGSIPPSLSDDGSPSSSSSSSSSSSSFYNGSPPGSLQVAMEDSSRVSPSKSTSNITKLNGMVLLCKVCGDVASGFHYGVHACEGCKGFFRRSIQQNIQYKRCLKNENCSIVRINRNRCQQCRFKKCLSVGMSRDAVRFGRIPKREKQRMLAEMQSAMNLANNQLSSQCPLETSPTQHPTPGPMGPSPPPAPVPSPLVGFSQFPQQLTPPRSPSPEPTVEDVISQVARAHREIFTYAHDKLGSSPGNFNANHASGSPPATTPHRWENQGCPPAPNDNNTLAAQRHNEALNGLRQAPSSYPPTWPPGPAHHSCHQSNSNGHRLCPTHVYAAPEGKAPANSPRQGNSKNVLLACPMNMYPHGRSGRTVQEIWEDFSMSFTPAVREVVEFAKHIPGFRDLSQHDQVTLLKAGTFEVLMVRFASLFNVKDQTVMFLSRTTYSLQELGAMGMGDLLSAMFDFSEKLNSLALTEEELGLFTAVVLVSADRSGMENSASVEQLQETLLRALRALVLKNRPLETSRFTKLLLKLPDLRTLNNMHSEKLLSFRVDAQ
# ssDAF-12 act: activators of S. stercoralis DAF-12 nuclear receptor. HEK293 ssDAF-12/GRIP1 lit1-tk-luc reporter, luminescence; % of 3 µM dafachronic acid response. actives 1% (n = 370,000). activation, % at 6.8 µM;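 active means activation above the mean over all tested compounds plus 3 SD, cut at about 0.9% in these data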;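 further: 0% = DMSO-only wells and 100% = 3 µM delta7-dafachronic acid wells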
# DAX1 inh-2: inhibitors of human orphan nuclear receptor DAX1 (NR0B1); P51843; HEK293 Gal4-DAX1 luciferase reporter, luminescence; inhibition, % at 6.75 µM; actives 0.99% (n = 340,000);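 active means inhibition above the mean over all tested compounds plus 3 SD, cut at about 4.2% in these data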;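 further: 0% = DAX1-transfected cells with DMSO and 100% = empty-vector control cells with DMSO; inhibition shows as a rise in luminescence from relieved DAX1 repression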
# * marks the source's active call; other numbers are inactive results; . = not tested or not shown; ! = repeats disagree. Rows were chosen to be rich in hits. Some 4.8% of all compounds tested hit in one or more screens of this group.
SMILES,hcDAF-12 act,hgDAF12 agonist,DAX1 inh-1,Rev-erbA mod,ssDAF-12 act,DAX1 inh-2
Cc1ccccc1C(=O)NC=C1C(=O)OC(C)(C)OC1=O,1,0,0,-3,-1,4.2*
CC(=O)NC(=S)Nc1sc2c(c1C(N)=O)CCC(C)C2 (stereo unspecified),3,10,2,1,1,5.0*
O=C(COC(=O)C1CC1)c1c[nH]c2ccccc12,6.2*,7,1,-4,1.1*,2
COCc1cc(N2CCNC[C@@H]2C)ccc1N1CCN(Cc2ccccc2)[C@H](C)C1,-1,0,0,1,-1,.
O=S1(=O)c2c(cccc2N2CCSCC2)Oc2ccccc2CN1Cc1cn(Cc2cccc(C(F)(F)F)c2)nn1,-3,-1,0,6,-1,.
Cc1nc(CNC(=O)c2cc(COc3c(F)cccc3F)on2)cs1,1,-1,0,0,-2,6.3*
Clc1ccc(-n2nnnc2SCc2cn3ccccc3n2)cc1,-1,4,0,-2,-1,-1
Cc1cc(C)n(/N=C/c2c[nH]c3ccccc23)c(=O)c1,6.5*,-1,1,1,1,2
O=C(O)c1ccc(-c2nc3ccccc3s2)o1,2,5,1,4,-1,-3
CCOc1ccccc1-c1cc(NC)ncn1,-2,-2,0,-6,0,.
C=CCNC(=O)CN(C(=O)Cc1cccc(OC(F)(F)F)c1)c1cccc(Br)c1,-3,-1,0,2,-1,.
CN1CC(=O)N(CC(=O)N2N=C(c3ccc(Cl)cc3)CC2c2ccco2)C1=O (stereo unspecified),-1,0,0,-2,-1,0
COCC(=O)Nc1nc2ccccc2s1,6.0*,6,1,2,0,2
Cc1nc2ccc(C(=O)N3CCN(C(=O)OCc4ccccc4)CC3)cc2n1C1CCCC1,-4,-2,-1,-5,-1,.
O=C(NNC(=O)c1ccncc1)NC1CCCCC1,-1,1,0,-5,-2,4.8*
CC1(C)Cc2c(cnn2-c2ccc(F)cc2)C(NC(=O)C2CCC2)C1 (stereo unspecified),0,-1,4.3*,-2,-1,0
O=C(CCSc1ccccc1Cl)Nc1cccc([N+](=O)[O-])c1,5,11*,1,0,-1,0
O=S1(=O)CCSC[C@@H](CN2CCN(c3ccccc3)CC2)N1,1,2,0,7,-1,.
Cc1cc(Nc2ccc(F)cc2F)n2ncnc2n1,-1,1,0,-3,-1,4.9*
CCc1ccc(CN(C)C(=O)c2cc(COc3ccc(OC)cc3Cl)on2)nc1,2,5,3,1,0,1
CC(C)c1ccc(NC(=S)NNC(=O)c2cccs2)cc1,1,11*,2,2,-1,4
CCN(CC)CC(=O)NN(Cc1ccccc1)c1ccccc1,-1,0,1,-2,-2,1
NC(=O)C1C(=O)c2ccccc2C1(C[N+](=O)[O-])c1ccccc1 (stereo unspecified),5.8*,-2,1,-2,0,0
O=C(c1ccc([N+](=O)[O-])cc1)N1CCOCC1,-1,0,0,-4,8.9*,0
O=[N+]([O-])c1ccc2nc(C(O)C(O)c3nc4ccc([N+](=O)[O-])cc4[nH]3)[nH]c2c1 (stereo unspecified),2,5,0,-5,1.0*,2
SMILES,hcDAF-12 act,hgDAF12 agonist,DAX1 inh-1,Rev-erbA mod,ssDAF-12 act,DAX1 inh-2
COc1ccc(C2CC(c3ccc(OC)c(OC)c3)=NN2S(C)(=O)=O)cc1 (stereo unspecified),4,13*,2,0,0,4.6*
CCCc1nc2c(C)cc(Br)cn2c1Cc1ccccc1OC,3,4,0,1,-1,.
CC(=O)c1ccc(NC(=O)C2CCCC2)cc1,-1,1,0,-7,-1,6.0*
N/C(=N\NC(=O)Nc1ccc(Cl)cc1)c1ccccn1,5.6*,5,1,-3,0,2
CCOC(=O)C(NC(=O)Nc1ncccn1)(Oc1ccccc1)C(F)(F)F (stereo unspecified),-1,4,4.2*,5,-1,1
CC(C)(C)c1ccc(NC(=O)C2=CC=CN3CCS(=O)(=O)N=C23)cc1,1,9,3.9*,-1,0,0
COc1ccc(NC(=O)N(C)C[C@@H]2OCCCC[C@@H](C)Oc3ccc(NS(C)(=O)=O)cc3C(=O)N([C@H](C)CO)C[C@@H]2C)cc1,-1,0,0,-2,0,.
Cc1ccc(NC(=O)C(=O)c2ccc(C)cc2)cc1,3,12*,2,1,0,1
O=C(/C=C/c1c(F)cccc1Cl)Nc1nc2ccccc2[nH]1,0,8,1,6,0,1
CC(C)C[C@H]1CN=C(Nc2ccccc2)N1CC1CCC(C(C)(C)C)CC1 (stereo partly specified),.,.,.,.,.,4.5*
NS(=O)(=O)c1cccc(NC(=O)c2cc3ccccc3o2)c1,-1,5,3,4,-1,1
COc1ccccc1NS(=O)(=O)c1cccc(C(=O)NCC2(N3CCCCC3)CCCCC2)c1,0,0,4.0*,-2,-1,1
CC(C)c1ccc(NC(=O)N2CCc3ccccc3C2)cc1,5.8*,8,2,8,-1,-1
CCOC(=O)c1csc(NC(=O)c2cc3ccccc3o2)n1,-1,8,2,-5,-1,-1
CC(=O)Nc1cnc(-c2cc(C)c(O)c(C)c2)cn1,1,3,2,-3,-1,.
O=C(Nc1ccc(F)cc1)c1ccccc1NC(=O)C1CCCCC1C(=O)O (stereo unspecified),0,2,1,7,-1,0
O=C(CCCc1nc(-c2ccccc2)no1)NC1CCCCC1,-3,0,-1,-2,1.1*,-1
CC1CCCC(C)N1CCCNC(=O)c1ccc2nc(N3CCCCC3)sc2c1 (stereo unspecified),2,9,3.8*,3,-1,2
COc1cccc(-c2nc(CS(=O)(=O)CC(=O)NCCc3ccc(C)cc3)c(C)o2)c1,-2,-1,-1,6,-1,0
c1ccc(-c2cccc(CNc3nc(-c4ccccn4)nnc3-c3ccccc3)c2)cc1,-3,-11,.,-2,-1,.
O=C(/C=C(\Nc1cccc(OC(F)F)c1)c1ccccc1)c1ccccc1,1,6,2,-1,-1,.
O=C(O)c1cc(S(=O)(=O)Nc2ccc3cn[nH]c3c2)ccc1O,5,4,0,-9,1.0*,1

# Bioassay records: PubChem, several laboratories
